Screening data from PubChem.
TRHR PAM = qHTS for Small Molecule Agonists and Allosteric Enhancers of Human TRH Receptor: Primary Screen for Enhancers. AID 493056, 2011. enhancement, % at 2 µM. Thyrotropin-releasing hormone receptor (Homo sapiens), P34981. TRHR cells, fluo-8 calcium fluorescence, EC20 TRH enhancement. 360,000 tested, 0.66% active; in the data active means enhancement above about 30%; further: 0% is about no effect
Target sequence (P34981 whole entry, looked up): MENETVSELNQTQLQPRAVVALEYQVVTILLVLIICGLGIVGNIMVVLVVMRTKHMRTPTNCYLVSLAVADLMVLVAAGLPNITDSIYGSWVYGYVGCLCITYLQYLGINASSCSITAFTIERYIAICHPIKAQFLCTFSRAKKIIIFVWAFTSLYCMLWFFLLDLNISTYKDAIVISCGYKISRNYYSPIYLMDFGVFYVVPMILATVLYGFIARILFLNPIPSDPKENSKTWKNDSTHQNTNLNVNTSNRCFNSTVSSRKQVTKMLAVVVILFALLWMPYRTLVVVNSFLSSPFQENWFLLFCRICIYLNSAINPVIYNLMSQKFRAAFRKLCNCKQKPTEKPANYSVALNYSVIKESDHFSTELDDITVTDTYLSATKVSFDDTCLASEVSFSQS
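TRHR-expressing cells loaded with fluo-8 calcium dye were read kinetically (ex 480/em 530) during compound addition, then stimulated with an EC20 of TRH (10 nM final). Enhancement of the Gq-mediated intracellular calcium response was scored.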
D1 PAM = Potentiators of Human D1 Dopamine Receptor: qHTS; D(1A) dopamine receptor (Homo sapiens), P21728; HEK293 TREx D1 cells, calcium flux, dopamine EC20 potentiation; potentiation, % at 10 µM; 360,000 tested, 0.036% active; AID 504651, 2011; in the data active means potentiation above about 30%; further: 0% is about no effect
TRHR agonist = qHTS for Small Molecule Agonists and Allosteric Enhancers of Human TRH Receptor: Primary Screen for Agonists | Thyrotropin-releasing hormone receptor (Homo sapiens), P34981 | activation, % at 2 µM | AID 493084, 2011 | TRHR cells, calcium flux fluo-8, FDSS agonist mode | 360,000 tested, 0.18% active; further: 0% is about no effect
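Fluo-8-loaded TRHR cells; 10 s baseline, compound added, kinetic Ca2+ fluorescence read 1/s, agonist mode.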
D1 ag = Allosteric Agonists of the Human D1 Dopamine Receptor: qHTS | HEK293 T-REx D1 cells, calcium flux, agonist mode | 360,000 tested, 1% active | AID 504660, 2011 | activation, % at 2 µM; further: 0% is about no effect
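Agonism was scored from calcium flux recorded over 180 s (1 read/s) after pintool compound addition, following a 10-cycle baseline. Cells were inducible force-coupled HEK293 TREx D1, plated overnight at 30 C and loaded with no-wash calcium dye.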
D1 antagonist = Antagonist of Human D 1 Dopamine Receptor: qHTS. AID 504652, 2011. 360,000 tested, 3.2% active. activity change, negative = inhibition, % at 10 µM. D(1A) dopamine receptor (Homo sapiens), P21728. HEK293 TREx D1 cells, calcium flux, dopamine EC80; active compounds read low; in the data active means activity change below about -30%; further: on the % scale 0 is the no-effect control and ±100 the full control effect
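After overnight tetracycline induction at 30 C, force-coupled D1 HEK293 cells took up a no-wash calcium dye at room temperature. Compounds were added and monitored 180 s, and the response to EC80 dopamine was then recorded.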
LDHA block = qHTS assay for inhibitors of human lactate dehydrogenase | purified LDHA, NADH/diaphorase-resazurin fluorescence; active compounds read low | activity change, % (values are at about 110 or 230 µM) | 480,000 tested, 0.15% active; in the data active means activity change below about -30%;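 further: plate controls were DMSO wells for no effect and wells without enzyme for full effect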
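Enzyme activity of human lactate dehydrogenase 5 (2 nM; 0.06 mM NADH, 0.2 mM pyruvate, 5 min, RT) is measured via a resazurin/diaphorase fluorescence readout of residual NADH.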
* marks the source's active call; other numbers are inactive results; nt = not tested or not shown. This is a sample that favours compounds with a hit; in the whole collection about 3.6% have one here. Unless noted, no stated cut-off is given here; in the data, active means activation above about 30%; inactive means the rest.

SMILES | TRHR PAM | D1 PAM | TRHR agonist | D1 ag | D1 antagonist | LDHA block
CCOC(=O)N1CCC(NS(=O)(=O)c2cc3c(cc2Br)CCN3C(=O)CC)CC1 | nt | nt | nt | nt | nt | -4
COc1ccccc1N(C(=O)c1snc(C(N)=O)c1N)C(C(=O)NCc1ccccc1)c1ccc(O)cc1 (stereo unspecified) | 2 | 9 | 0 | 7 | 11 | -9
COC(=O)c1ccc(/C=N/OCc2ccc(C#N)cc2)cc1 | nt | nt | nt | nt | nt | 2
Cc1cc(C(F)F)n2ncc(C(=O)NCc3ccccc3F)c2n1 | -5 | -4 | 0 | 2 | -32* | 3
CCC(=O)c1ccc(OCC(O)Cn2nnc3ccccc32)cc1 (stereo unspecified) | 3 | -2 | 0 | 3 | 24 | -4
Oc1cccc(Nc2c3ccccc3nc3ccccc23)c1 | 6 | -9 | -1 | 8 | -24 | -3
CCOC(=O)C1(Cc2cccc(Cl)c2)CCCN(C(=O)c2cnn(CC)c2)C1 (stereo unspecified) | -2 | -4 | 0 | 1 | -38* | -6
Nc1nonc1-n1nnc(C(=O)N/N=C/c2ccc(F)cc2)c1-c1ccc2c(c1)OCO2 | 5 | 3 | 0 | 2 | 7 | 1
O=C(CCc1ncc(-c2ccc(F)cc2)o1)N1CCc2ccccc21 | nt | nt | nt | nt | nt | 0
O=C(OCn1nnc2ccccc2c1=O)c1ccc(Br)o1 | 33* | -1 | -1 | 3 | 4 | 1
COc1ccc(NS(=O)(=O)c2ccc(-n3nnc4ccccc43)c([N+](=O)[O-])c2)cc1 | -9 | -11 | 2 | 36* | -3 | 3
S=C(NCc1ccc(Cl)cc1Cl)NC1CCCCC1 | -11 | -8 | 2 | 30* | -33* | -2
O=C(CSc1ccccc1)N1CCN(c2ccccc2)CC1 | -1 | -5 | 2 | -1 | -34* | -5
COCc1c(C(=O)N2CCN(S(=O)(=O)c3ccccc3Cl)CC2)oc2ccccc12 | -7 | -5 | 1 | 4 | -17 | -6
CN(CC1CCN(CCc2cccc(C(F)(F)F)c2)CC1)C(=O)c1ccc(F)cc1F | -1 | 0 | 0 | -1 | 6 | -1
COc1ccc(Nc2nc3ccccc3nc2NS(=O)(=O)c2ccccc2)cc1Cl | nt | nt | nt | nt | nt | 8
O=S(=O)(c1cc(F)cc(F)c1)N1CCCC1c1nnc2ccccn12 (stereo unspecified) | nt | nt | nt | nt | nt | 1
Cc1ccc(OCc2ccc(-c3nc(C#N)c(NCCCN(C)C)o3)o2)cc1 | nt | nt | nt | nt | nt | 7
CC1(C)CC(=O)c2cc(C#N)c(SCC(N)=O)nc2C1 | nt | nt | nt | nt | nt | 6
Cc1cc(C)c(C)c(C(=O)CSc2nnc(-c3ccc4[nH]c(C)c(C)c4c3)o2)c1C | 1 | 11 | 0 | 1 | 5 | -3
COc1cccc(C(=O)Nc2oc3ccc(Cl)cc3c(=O)c2-c2ccccc2)c1 | nt | nt | nt | nt | nt | -3
C#CCn1c(-c2cccs2)nc2ccccc21 | 32* | -5 | 1 | 2 | 23 | -9
COc1ccc(C(=O)NNC(=O)C(=O)NC2CCCCC2)cc1 | 12 | -7 | 0 | 4 | -46* | 6
O=C(O)c1ccc(S(=O)(=O)NCc2cccnc2)cc1 | 35* | -2 | 0 | 2 | 2 | -5
COc1cc(OC)cc(C(=O)OCc2cc3ccccc3[nH]c2=O)c1 | 22 | -12 | 0 | 0 | -40* | 3
SMILES | TRHR PAM | D1 PAM | TRHR agonist | D1 ag | D1 antagonist | LDHA block
Cc1cccc(N2CCN(C(=O)Cn3cnc(S(=O)(=O)N4CCOCC4)c3)CC2)c1C | nt | nt | nt | nt | nt | -1
Cc1ccc(OCCn2c(COc3ccc(Cl)cc3)nc3ccccc32)cc1 | 9 | -6 | 5 | 47* | -18 | -2
CCC(C(=O)OCC(=O)NC(=O)c1ccccc1)c1ccccc1 (stereo unspecified) | -2 | -5 | -1 | 70* | -10 | -5
CCOC(=O)CSC1=C(C#N)C(c2ccccc2)C(C(C)=O)=C(C)N1 (stereo unspecified) | -4 | 1 | 0 | 0 | -31* | 5
CCCCC(=O)Nc1ccnc(-c2cccnc2)n1 | 1 | -2 | 0 | 220* | -86* | -2
COc1ccc(-c2nn(-c3ccccc3)cc2/C=N/NC(=O)c2cccc(S(=O)(=O)Nc3ccccc3Cl)c2)cc1 | -25 | -14 | 0 | 2 | -36* | -4
CC(C)Oc1ccc(C(CCNCc2ccc(O)cc2)c2ccccc2)cc1 (stereo unspecified) | 3 | -6 | 2 | 39* | 7 | -1
Cc1ccc(Sc2c(C)nn(C(=O)COc3ccc(F)cc3)c2C)cc1 | 0 | -4 | -1 | 11 | -4 | -2
CN1CCN(c2ccc(NC(=O)COc3ccccc3Cl)cc2)CC1 | -3 | -20 | 4 | 10 | -70* | -6
CCN1C(=S)SC(=O)C1=C1C=C(C)N(CCOC)C(C)=C1 | -4 | 5 | 14 | 45* | 10 | nt
CCc1cc(=O)[nH]c(-n2nc(C)cc2NC(=O)c2cccc3ccccc23)n1 | nt | nt | nt | nt | nt | -15
Cc1nn(-c2cc(C(F)(F)F)ccc2Cl)c2nc(C(Cl)(Cl)Cl)[nH]c(=O)c12 | 0 | -16 | -1 | 4 | -38* | -1
COC(=O)c1ccn(Cc2ccc(Cl)cc2Cl)n1 | nt | nt | nt | nt | nt | 6
CCOc1ccc(CN2CCN(CC(O)Cn3c4ccccc4c4ccccc43)CC2)cc1 (stereo unspecified) | 0 | -2 | 1 | 16 | -6 | -2
COC(=O)c1cn(NC(=O)/C=C/c2cccc(OC)c2OC)c(=O)c2ccccc12 | -2 | -7 | 0 | 1 | 1 | nt
CCCCNc1nc2c(c(=O)[nH]c(=O)n2C)n1Cc1cccc(C)c1 | nt | nt | nt | nt | nt | -1
O=C(Cc1nc2ccccc2[nH]1)N/N=C/c1ccccc1 | -3 | -2 | 1 | 3 | 9 | 0
Cc1cccn2c(=O)c3cc(C(=O)NCc4ccco4)c(=N)n(C4CCCCC4)c3nc12 | -3 | -5 | 0 | 1 | -8 | -8
CC(=O)Nc1ccc(S(=O)(=O)NNC(=O)COc2ccc(Cl)cc2Cl)cc1 | -2 | 4 | 0 | 2 | 1 | -5
CN(C)c1ccc(/C=C(/C(=O)c2ccc(Cl)cc2Cl)n2cncn2)cc1 | 4 | 0 | 75* | 200* | -50* | -3
C=CCNC(=O)c1ccccc1CSc1nc2ccccc2o1 | nt | nt | nt | nt | nt | -2
COc1ccc(CN2CCN(CC(O)Cn3c4ccccc4c4ccccc43)CC2)cc1 (stereo unspecified) | 5 | -6 | 1 | 23 | -94* | 1
